# Laboratory results reported in PMC7862700, “An all-to-all approach to the identification of sequence-specific readers for epigenetic DNA modifications on cytosine”.
# Tests used:
# Assay in all cases: DAPPL (digital affinity profiling via proximity ligation, sequencing); 10 mM Tris-HCl pH 7.5, 50 mM NaCl, 1 mM DTT, 4% glycerol, room temperature, 30 min; GST-TFs on glutathione beads, 16-mer random dsDNA library, 0.1% formaldehyde crosslink after washing; high values mean tight binding
# Conditions in all cases: protein: recombinant; tags: N-terminal GST; dsDNA, one strand shown
# FLI1 = molecular target: T1, FLI1 (Homo sapiens, UniProt Q01543 1-452)
# T1 sequence: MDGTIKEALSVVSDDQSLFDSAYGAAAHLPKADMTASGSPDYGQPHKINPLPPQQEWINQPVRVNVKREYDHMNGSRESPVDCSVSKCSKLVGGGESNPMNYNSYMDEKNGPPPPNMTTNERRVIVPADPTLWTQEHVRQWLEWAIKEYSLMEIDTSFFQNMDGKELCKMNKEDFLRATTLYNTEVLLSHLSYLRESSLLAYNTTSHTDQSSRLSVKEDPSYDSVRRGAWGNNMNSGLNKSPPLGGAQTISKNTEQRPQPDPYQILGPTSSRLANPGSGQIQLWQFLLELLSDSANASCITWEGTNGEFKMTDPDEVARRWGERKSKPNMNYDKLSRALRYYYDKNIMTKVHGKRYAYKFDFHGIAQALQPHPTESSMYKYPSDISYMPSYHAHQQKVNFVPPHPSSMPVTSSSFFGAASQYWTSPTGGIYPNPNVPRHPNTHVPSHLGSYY
# Method in brief: (§1)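 Pools were built from human transcription factors expressed in yeast as GST fusions, captured on glutathione beads and DNA-barcoded, along with a tag-only sample. Incubation with 200 nmole of a 16-mer random double-stranded DNA library lasted 30 min at room temperature in Tris/NaCl/DTT/glycerol buffer, and was followed by washing, 0.1% formaldehyde crosslinking, proximity ligation, PCR amplification and Illumina NextSeq500 sequencing. Binding signal is the quotient of each hexamer's read frequency for a factor and its frequency for the tag-only sample.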
# ELK1 = molecular target: T2, ELK1 (Homo sapiens, UniProt P19419 1-428)
# T2 sequence: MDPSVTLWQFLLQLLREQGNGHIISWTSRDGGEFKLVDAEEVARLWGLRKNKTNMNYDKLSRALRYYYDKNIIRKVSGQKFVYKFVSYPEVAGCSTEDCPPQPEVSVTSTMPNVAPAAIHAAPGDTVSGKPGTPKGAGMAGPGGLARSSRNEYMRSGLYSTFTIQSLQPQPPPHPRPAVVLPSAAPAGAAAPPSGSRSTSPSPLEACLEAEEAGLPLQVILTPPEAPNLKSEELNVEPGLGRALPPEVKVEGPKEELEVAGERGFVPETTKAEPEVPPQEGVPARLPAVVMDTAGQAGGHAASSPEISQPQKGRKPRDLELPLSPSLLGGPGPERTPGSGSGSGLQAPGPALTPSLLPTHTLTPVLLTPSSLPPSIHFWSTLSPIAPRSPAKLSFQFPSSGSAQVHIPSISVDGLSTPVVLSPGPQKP
# Method in brief: as §1
# GABPA = molecular target: T3, GABPA (Homo sapiens, UniProt Q06546 1-454)
# T3 sequence: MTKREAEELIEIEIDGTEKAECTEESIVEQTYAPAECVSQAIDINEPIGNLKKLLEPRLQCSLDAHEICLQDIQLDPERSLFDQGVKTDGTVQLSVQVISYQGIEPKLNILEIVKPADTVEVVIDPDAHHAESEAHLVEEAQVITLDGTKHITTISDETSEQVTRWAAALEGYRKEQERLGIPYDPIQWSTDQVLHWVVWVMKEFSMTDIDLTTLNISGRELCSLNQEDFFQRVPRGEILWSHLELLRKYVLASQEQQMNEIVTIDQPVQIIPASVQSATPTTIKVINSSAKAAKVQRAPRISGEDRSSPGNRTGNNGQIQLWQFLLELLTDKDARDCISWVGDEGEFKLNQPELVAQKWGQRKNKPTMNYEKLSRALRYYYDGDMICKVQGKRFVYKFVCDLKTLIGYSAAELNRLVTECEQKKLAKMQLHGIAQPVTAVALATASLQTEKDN
# Method in brief: as §1
# ERG = molecular target: T4, ERG (Homo sapiens, UniProt P11308 1-479)
# T4 sequence: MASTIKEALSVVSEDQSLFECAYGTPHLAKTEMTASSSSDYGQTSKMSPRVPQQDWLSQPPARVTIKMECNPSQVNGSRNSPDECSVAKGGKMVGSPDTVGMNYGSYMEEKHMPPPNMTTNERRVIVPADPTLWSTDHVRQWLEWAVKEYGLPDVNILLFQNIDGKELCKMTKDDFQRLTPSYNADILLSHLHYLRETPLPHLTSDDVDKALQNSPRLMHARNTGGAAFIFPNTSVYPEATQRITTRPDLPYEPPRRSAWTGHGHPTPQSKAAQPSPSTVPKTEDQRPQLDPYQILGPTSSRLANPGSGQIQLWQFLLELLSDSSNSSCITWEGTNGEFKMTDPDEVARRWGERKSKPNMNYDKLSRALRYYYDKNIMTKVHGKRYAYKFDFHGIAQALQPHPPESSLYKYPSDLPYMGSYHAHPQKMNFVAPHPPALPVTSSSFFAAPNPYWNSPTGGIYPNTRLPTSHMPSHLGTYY
# Method in brief: as §1
# ELF1 = ELF1 (Homo sapiens, UniProt P32519 1-619)
# Method in brief: as §1
# EHF = molecular target: T5, EHF (Homo sapiens, UniProt Q9NZC4 1-300)
# T5 sequence: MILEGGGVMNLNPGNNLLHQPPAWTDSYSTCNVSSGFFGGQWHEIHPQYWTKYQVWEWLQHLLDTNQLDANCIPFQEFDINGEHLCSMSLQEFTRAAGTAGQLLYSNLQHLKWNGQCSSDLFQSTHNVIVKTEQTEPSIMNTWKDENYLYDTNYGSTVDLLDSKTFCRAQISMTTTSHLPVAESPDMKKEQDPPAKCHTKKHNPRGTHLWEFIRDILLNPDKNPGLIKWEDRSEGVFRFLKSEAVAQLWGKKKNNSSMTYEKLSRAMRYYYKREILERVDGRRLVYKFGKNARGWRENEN
# Method in brief: as §1
# SPI1 = SPI1 (Homo sapiens, UniProt P17947 1-270)
# Method in brief: as §1
# SPIB = SPIB (Homo sapiens, UniProt Q01892 1-262)
# Method in brief: as §1
# FEV = molecular target: T6, FEV (Homo sapiens, UniProt Q99581 1-238)
# T6 sequence: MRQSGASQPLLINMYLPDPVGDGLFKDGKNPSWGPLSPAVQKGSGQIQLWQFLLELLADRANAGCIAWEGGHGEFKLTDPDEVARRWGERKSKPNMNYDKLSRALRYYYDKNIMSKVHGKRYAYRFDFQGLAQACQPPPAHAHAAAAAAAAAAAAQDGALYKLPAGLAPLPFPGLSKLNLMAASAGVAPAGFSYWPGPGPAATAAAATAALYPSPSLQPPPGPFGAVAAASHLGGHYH
# Method in brief: as §1
# ETV5 = ETV5 (Homo sapiens, UniProt P41161 1-510)
# Method in brief: as §1
# ELF4 = ELF4 (Homo sapiens, UniProt Q99607 1-663)
# Method in brief: as §1
# ETV2 = molecular target: T7, ETV2 (Homo sapiens, UniProt O00321 1-342)
# T7 sequence: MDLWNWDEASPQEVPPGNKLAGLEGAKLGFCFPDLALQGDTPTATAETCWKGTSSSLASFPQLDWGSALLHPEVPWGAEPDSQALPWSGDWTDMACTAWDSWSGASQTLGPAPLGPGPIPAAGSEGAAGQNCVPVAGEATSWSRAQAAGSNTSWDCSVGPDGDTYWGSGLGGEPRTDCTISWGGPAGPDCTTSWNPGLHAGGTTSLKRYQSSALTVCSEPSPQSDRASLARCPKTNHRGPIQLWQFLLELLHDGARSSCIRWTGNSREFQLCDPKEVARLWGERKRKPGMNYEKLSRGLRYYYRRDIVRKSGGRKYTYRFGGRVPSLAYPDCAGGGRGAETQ
# Method in brief: as §1
# ELF3 = molecular target: T8, ELF3 (Homo sapiens, UniProt P78545 1-371)
# T8 sequence: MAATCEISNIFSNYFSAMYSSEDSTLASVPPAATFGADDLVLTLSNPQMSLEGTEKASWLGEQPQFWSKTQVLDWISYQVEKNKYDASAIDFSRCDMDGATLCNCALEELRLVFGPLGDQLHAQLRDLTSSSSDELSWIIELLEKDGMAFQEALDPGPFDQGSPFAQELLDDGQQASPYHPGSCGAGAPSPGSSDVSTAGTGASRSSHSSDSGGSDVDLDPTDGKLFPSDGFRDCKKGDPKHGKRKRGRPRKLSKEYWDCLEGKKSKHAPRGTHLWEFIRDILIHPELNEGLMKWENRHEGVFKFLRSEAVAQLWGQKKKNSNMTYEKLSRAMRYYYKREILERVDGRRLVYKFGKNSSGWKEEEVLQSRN
# Method in brief: as §1
# ERF = molecular target: T9, ERF (Homo sapiens, UniProt P50548 1-548)
# T9 sequence: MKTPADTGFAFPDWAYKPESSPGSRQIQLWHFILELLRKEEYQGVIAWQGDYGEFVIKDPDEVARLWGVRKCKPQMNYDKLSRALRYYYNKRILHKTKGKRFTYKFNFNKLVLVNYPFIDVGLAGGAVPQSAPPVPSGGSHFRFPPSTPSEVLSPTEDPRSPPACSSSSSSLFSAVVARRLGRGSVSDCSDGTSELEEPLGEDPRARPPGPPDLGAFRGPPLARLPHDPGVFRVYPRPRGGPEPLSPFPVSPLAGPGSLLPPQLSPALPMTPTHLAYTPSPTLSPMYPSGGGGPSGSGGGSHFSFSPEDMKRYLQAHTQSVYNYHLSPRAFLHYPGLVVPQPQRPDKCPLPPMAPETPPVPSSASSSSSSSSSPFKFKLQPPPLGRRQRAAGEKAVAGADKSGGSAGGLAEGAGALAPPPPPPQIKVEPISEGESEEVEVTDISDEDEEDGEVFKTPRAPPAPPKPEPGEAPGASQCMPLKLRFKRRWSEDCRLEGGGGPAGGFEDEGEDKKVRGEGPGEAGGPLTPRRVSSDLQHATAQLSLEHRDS
# Method in brief: as §1
# ETV3L = molecular target: T10, ETV3L (Homo sapiens, UniProt Q6ZN32 1-361)
# T10 sequence: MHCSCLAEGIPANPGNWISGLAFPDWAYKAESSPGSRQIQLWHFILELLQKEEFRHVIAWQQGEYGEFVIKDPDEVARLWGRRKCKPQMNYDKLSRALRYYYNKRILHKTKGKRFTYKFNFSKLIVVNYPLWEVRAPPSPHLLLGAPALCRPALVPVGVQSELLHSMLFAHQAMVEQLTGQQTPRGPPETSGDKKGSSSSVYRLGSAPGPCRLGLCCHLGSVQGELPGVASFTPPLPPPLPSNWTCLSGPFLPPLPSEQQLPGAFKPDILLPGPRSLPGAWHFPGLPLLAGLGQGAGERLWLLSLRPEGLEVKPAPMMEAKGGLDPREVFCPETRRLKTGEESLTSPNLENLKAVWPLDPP
# Method in brief: as §1
# ETS2 = molecular target: T11, ETS2 (Homo sapiens, UniProt P15036 1-469)
# T11 sequence: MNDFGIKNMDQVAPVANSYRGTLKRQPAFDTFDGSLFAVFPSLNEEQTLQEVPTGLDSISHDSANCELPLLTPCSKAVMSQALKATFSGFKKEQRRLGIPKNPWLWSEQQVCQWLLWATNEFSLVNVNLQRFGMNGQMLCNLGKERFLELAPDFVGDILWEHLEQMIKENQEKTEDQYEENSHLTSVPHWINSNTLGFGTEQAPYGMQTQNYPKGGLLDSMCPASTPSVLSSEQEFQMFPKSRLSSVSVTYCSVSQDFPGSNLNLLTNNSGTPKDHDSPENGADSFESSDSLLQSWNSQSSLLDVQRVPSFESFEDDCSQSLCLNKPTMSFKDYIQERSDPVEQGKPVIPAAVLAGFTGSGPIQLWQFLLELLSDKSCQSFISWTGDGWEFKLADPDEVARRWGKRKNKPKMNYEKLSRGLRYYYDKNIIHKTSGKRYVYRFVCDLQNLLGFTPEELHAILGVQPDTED
# Method in brief: as §1
# ETV6 = ETV6 (Homo sapiens, UniProt P41212 1-452)
# Method in brief: as §1
# Chain of ELF1 (P32519 whole entry): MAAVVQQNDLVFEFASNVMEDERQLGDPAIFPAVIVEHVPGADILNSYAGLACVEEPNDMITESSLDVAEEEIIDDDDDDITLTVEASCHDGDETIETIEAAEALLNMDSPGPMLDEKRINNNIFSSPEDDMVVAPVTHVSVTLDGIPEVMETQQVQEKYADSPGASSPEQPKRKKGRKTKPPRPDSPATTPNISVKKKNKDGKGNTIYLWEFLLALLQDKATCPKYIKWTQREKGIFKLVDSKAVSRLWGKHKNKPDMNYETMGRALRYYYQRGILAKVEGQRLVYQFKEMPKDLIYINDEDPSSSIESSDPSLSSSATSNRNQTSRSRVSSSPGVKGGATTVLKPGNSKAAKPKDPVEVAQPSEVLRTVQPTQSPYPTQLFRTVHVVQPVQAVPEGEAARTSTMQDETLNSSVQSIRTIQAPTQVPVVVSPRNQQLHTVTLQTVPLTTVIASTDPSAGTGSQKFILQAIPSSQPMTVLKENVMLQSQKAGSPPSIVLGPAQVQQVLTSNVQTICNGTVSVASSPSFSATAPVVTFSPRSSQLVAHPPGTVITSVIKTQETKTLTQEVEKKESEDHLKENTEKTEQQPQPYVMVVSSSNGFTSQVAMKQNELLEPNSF
# Chain of SPIB (Q01892 whole entry): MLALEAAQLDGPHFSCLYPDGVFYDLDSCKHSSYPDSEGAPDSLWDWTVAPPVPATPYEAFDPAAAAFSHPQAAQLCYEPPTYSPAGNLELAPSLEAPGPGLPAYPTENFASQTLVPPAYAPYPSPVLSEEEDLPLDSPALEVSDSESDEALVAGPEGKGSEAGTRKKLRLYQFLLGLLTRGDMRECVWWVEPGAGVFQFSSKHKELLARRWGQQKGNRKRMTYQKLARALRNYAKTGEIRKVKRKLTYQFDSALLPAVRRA
# Chain of ETV6 (P41212 whole entry): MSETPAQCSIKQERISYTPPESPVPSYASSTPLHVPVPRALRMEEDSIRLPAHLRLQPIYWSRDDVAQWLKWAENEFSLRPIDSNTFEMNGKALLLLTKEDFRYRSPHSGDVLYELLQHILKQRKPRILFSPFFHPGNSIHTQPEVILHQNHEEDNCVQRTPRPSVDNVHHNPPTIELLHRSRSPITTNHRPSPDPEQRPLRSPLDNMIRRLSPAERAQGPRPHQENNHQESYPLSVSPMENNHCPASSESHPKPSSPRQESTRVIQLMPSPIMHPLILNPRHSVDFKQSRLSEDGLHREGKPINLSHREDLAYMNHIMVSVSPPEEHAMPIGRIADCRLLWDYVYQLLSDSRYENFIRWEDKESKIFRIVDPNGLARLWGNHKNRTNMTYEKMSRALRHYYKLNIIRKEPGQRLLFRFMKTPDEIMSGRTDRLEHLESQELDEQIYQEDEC
# Chain of ETV5 (P41161 whole entry): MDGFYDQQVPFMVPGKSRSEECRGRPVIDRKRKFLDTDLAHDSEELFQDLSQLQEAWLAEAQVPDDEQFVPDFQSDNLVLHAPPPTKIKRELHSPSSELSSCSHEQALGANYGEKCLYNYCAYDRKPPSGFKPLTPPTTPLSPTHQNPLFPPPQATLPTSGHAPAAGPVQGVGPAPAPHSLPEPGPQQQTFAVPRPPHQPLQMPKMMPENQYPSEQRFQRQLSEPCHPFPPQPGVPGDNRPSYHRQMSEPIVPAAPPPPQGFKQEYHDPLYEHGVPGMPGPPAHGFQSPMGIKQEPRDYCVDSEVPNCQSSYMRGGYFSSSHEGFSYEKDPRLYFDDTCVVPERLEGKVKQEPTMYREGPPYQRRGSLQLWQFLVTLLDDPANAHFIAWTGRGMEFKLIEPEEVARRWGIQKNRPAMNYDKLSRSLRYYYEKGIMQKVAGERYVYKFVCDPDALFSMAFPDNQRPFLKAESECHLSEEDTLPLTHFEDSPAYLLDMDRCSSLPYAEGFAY
# Chain of ELF4 (Q99607 whole entry): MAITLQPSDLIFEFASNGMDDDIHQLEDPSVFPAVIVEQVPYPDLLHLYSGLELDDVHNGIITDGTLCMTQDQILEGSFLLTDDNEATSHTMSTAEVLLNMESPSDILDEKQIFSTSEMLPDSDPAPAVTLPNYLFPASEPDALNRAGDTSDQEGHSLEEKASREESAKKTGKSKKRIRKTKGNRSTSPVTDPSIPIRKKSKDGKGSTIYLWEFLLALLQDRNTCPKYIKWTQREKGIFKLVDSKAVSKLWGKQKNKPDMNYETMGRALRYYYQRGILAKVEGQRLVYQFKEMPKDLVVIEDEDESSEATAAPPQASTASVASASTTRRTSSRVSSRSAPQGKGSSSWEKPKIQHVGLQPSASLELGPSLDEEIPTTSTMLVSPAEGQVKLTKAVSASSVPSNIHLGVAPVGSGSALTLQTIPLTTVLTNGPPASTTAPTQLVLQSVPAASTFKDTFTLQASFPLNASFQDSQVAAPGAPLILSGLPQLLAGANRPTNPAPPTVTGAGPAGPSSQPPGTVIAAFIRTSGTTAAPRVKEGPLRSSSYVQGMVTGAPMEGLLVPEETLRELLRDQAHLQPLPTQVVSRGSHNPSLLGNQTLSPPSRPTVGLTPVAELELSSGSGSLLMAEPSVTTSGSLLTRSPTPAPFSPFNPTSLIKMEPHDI
sequence,measurement,setting,value
GCCCAA,binding signal,FLI1,"1.04 fold enrichment (6-mer frequency, TF over GST control)"
same,binding signal,ELK1,"1.08 fold enrichment (6-mer frequency, TF over GST control)"
same,binding signal,GABPA,"1.14 fold enrichment (6-mer frequency, TF over GST control)"
same,binding signal,ERG,"1.06 fold enrichment (6-mer frequency, TF over GST control)"
same,binding signal,ELF1,"1.09 fold enrichment (6-mer frequency, TF over GST control)"
same,binding signal,EHF,"1 fold enrichment (6-mer frequency, TF over GST control)"
same,binding signal,SPI1,"1.01 fold enrichment (6-mer frequency, TF over GST control)"
same,binding signal,SPIB,"1.06 fold enrichment (6-mer frequency, TF over GST control)"
same,binding signal,FEV,"1.11 fold enrichment (6-mer frequency, TF over GST control)"
same,binding signal,ETV5,"1.1 fold enrichment (6-mer frequency, TF over GST control)"
same,binding signal,ELF4,"1.12 fold enrichment (6-mer frequency, TF over GST control)"
same,binding signal,ETV2,"1.24 fold enrichment (6-mer frequency, TF over GST control)"
same,binding signal,ELF3,"1.05 fold enrichment (6-mer frequency, TF over GST control)"
same,binding signal,ERF,"1.08 fold enrichment (6-mer frequency, TF over GST control)"
same,binding signal,ETV3L,"1.04 fold enrichment (6-mer frequency, TF over GST control)"
same,binding signal,ETS2,"1.09 fold enrichment (6-mer frequency, TF over GST control)"
same,binding signal,ETV6,"1.02 fold enrichment (6-mer frequency, TF over GST control)"
